This is part of a sample that, as a whole, favours compounds with a hit. Of some 83,000 tested, about 20% had one in any assay.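 In brief: 96-well plates, 48 h treatment, single concentration, percent growth endpoint.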 The source made the active and inactive calls. How the source made its calls: active means growth percent below 10; inactive means the rest.
system: MDA-MB-468 breast; assay: NCI-60 one-dose screen, 48 h (100 = growth as untreated, 0 = no growth, -100 = all killed); details: 10 µM unless noted

Row | Structure (SMILES) | growth
1 | Cc1cc(NS(=O)(=O)c2ccccc2)c(OS(=O)(=O)c2ccccc2)cc1C | 102% (inactive)
2 | CCN(CC)CCOc1nc2cc(OC)c(OC)cc2c2c1-c1ccc(OC)cc1C2=O | 84% (inactive)
3 | CCCCCCCCCCCCCCCCCCNC(=S)N/N=C/c1ccc(OC)c(OC)c1 | 93.5% (inactive)
4 | CN1C(=O)N(C)C2C1NN=c1s/c(=C\c3c[nH]c4ccccc34)c(=O)n12 (stereo unspecified) | 39.5% (inactive)
5 | CN1C(=O)C(C2=NNC(c3ccccc3C(=O)O)C2)C(=O)N(C)C1=O (stereo unspecified) | 96.4% (inactive)
6 | Cc1c2oc3c(C)ccc(C(=O)OC(C)C4NC(=O)C(C(C)C)N(C)C(=O)CN(C)C(=O)C5CCCN5C(=O)C(C(C)C)NC4=O)c3nc-2c(C(=O)OC(C)C2NC(=O)C(C(C)C)N(C)C(=O)CN(C)C(=O)C3CCCN3C(=O)C(C(C)C)NC2=O)c(N)c1=O (stereo unspecified) | -68.7% (active)
7 | CC(=O)Nc1nonc1-c1nc2ccccc2n1Cc1ccc(C(C)(C)C)cc1 | 86.8% (inactive)
8 | C[C@H]1[C@H](C)CC[C@]2(C(=O)NCC#CCN3CCN(C)CC3)CC[C@]3(C)C(=CC[C@@H]4[C@@]5(C)Cc6c([nH]c7ccccc67)C(C)(C)[C@@H]5CC[C@]43C)[C@H]12 | 90.1% (inactive)
9 | COc1cc(/C=C/c2cc(/C=C/c3ccc(O)c(OC)c3)n(C(=O)Nc3ccccc3Cl)n2)ccc1O | -24.2% (active)
10 | COc1ccc(COC=O)cc1 | 114% (inactive)
11 | CC(=O)[C@@H]1CC[C@]2(COS(=O)(=O)c3ccc(C)cc3)CC[C@]3(C)[C@H](CC[C@@H]4[C@@]5(C)CCCNC(C)(C)[C@@H]5CC[C@]43C)[C@@H]12 | 20.2% (inactive)

Source: PubChem BioAssay (NCI)
